Assay [1] has as its target Thyrotropin-releasing hormone receptor (Homo sapiens) (UniProt P34981). Description: qHTS assay to identify small molecule agonists of the thyrotropin-releasing hormone receptor (TRHR) signaling pathway (AID 1346891; calls by dose curve;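 note: HEK293 cells expressing TRHR with calcium dye readout; series mostly up to about 58 µM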). The procedure, abridged: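 HEK293/TRHR cells, 1500 per well, 18 h 37 °C; Ca dye 2 h 37 °C; pin-tool compound addition (agonist mode); kinetic fluorescence 3 min, 1 s reads; 15 concentrations, triplicate.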
A general note: In qHTS, concentration-response curves come from the screen itself.

Assay [2] can be described thus: Human pregnane X receptor (PXR) small molecule agonists, qHTS cell viability counter screen (AID 1346977). Note: nearly all actives have a fitted effect of over 50% in size. Note: potency is the fitted concentration of half-maximal effect. In a few lines:
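Fluorescence read-out (CellTiter-Fluor) of viability in PXR-Luc HepG2 cells, multiplexed with the luciferase agonist read. Compounds in DMSO added after 5hr plating; 24hr total exposure at 37C, 5% CO2.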

Assay [3] is described as follows: Caspase-3/7 induction in HepG2 cells by small molecules, qHTS assay (AID 1346978). Note: nearly all actives have a fitted effect of over 15% in size. In a few lines: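 Caspase-3/7 induction was measured by Caspase-Glo 3/7 luminescence (30 min, room temperature) after a 17 hr compound exposure of wild-type HepG2 cells seeded at 2,000 per well and pre-incubated 5 hr.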
Assay [4] is described as follows: Caspase-3/7 induction in CHO-K1 cells by small molecules, qHTS cell viability counter screen (AID 1346979). Note: nearly all actives have a fitted effect of over 35% in size. Note: potency is the fitted concentration of half-maximal effect. The procedure, abridged:
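CHO-K1 wt, 1,500 cells/well; 5hr pre-incubation 37C/5% CO2; compound pin transfer (DMSO); 16hr exposure; CellTiter-Fluor added, 1hr, fluorescence read.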

Assay [5] is described as follows: Caspase-3/7 induction in CHO-K1 cells by small molecules, qHTS assay (AID 1346980). Note: nearly all actives have a fitted effect of over 15% in size. The procedure, abridged:
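Luminescent Caspase-Glo 3/7 read (30min, room temperature) quantified apoptosis induction. Cells were wild-type CHO-K1, treated with compound for 17hr at 37 C and 5% CO2.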

For assay [6], the target named is Nuclear receptor subfamily 1 group I member 2 (Homo sapiens) (UniProt O75469). Description: Human pregnane X receptor (PXR) small molecule agonists, qHTS assay (AID 1346982). Note: nearly all actives have a fitted effect of over 35% in size. Note: potency is the fitted concentration of half-maximal effect. In a few lines: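 Cells: HepG2 stably carrying PXR-Luc. Medium held 5% charcoal-stripped FBS. Compounds in DMSO added after 5 hr plating, incubated 24 hr, then luminescence quantified with ONE-Glo.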

Assay [7] has as its target Cytochrome P450 2D6 (Homo sapiens) (UniProt P10635). The assay can be described thus: Cytochrome P450 Family 2 Subfamily D Member 6 (CYP2D6) small molecule antagonists: luciferase reporter qHTS assay (AID 1671196). Note: nearly all actives have a fitted effect of over 50% in size. Note: potency is the fitted concentration of half-maximal effect. In a few lines: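 Enzyme and proluciferin substrate were first combined with test chemical for 10 min at room temperature. Adding NADPH regeneration solution started a 1 h reaction, stopped with luciferin detection reagent and read by luminescence 20 min later.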

For assay [8], the target named is Cytochrome P450 2C19 (Homo sapiens) (UniProt P33261). Description: Cytochrome P450 Family 2 Subfamily C Member 19 (CYP2C19) small molecule antagonists: luciferase reporter qHTS assay (AID 1671197). Note: nearly all actives have a fitted effect of over 65% in size. Note: potency is the fitted concentration of half-maximal effect. In a few lines: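 Relative luminescence units recorded 20 min after the detection reagent stopped a 1 h, 37C CYP2C19 reaction on proluciferin substrate, which was started by NADPH regeneration following 10 min room-temperature compound preincubation; ketoconazole positive control.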
Background: In a reporter assay the amount or activity of a reporter protein is the signal.

For assay [9], the target named is Cytochrome P450 2C9 (Homo sapiens) (UniProt P11712). The assay can be described thus: Cytochrome P450 Family 2 Subfamily C Member 9 (CYP2C9) small molecule antagonists: luciferase reporter qHTS assay (AID 1671198). Note: nearly all actives have a fitted effect of over 50% in size. Note: potency is the fitted concentration of half-maximal effect. In a few lines: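 Enzyme-substrate mix preincubated with compound 10 min at room temperature; reaction started with NADPH regeneration solution, 1 h 37C. Luminescent luciferin product read after 20 min detection reagent.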

In assay [10] the target is Cytochrome P450 1A2 (Homo sapiens) (UniProt P05177). The assay can be described thus: Cytochrome P450 Family 1 Subfamily A Member 2 (CYP1A2) small molecule antagonists: luciferase reporter qHTS assay (AID 1671199). Note: nearly all actives have a fitted effect of over 50% in size. Note: potency is the fitted concentration of half-maximal effect. In a few lines:
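Compounds were incubated with CYP1A2 and a luminogenic proluciferin substrate for 10 min at room temperature before the reaction was started with NADPH regeneration solution. After 1 h, detection reagent was added and light output, proportional to CYP activity, was recorded.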

The target of assay [11] is Voltage-gated inwardly rectifying potassium channel KCNH2 (Homo sapiens) (UniProt Q12809). Description: Human Ether-a-go-go-Related Gene (hERG) channel small molecule antagonists: fluorescence cell-based qHTS assay (AID 1671200). Note: nearly all actives have a fitted effect of over 50% in size. Note: potency is the fitted concentration of half-maximal effect. In a few lines: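 Read-out: thallium influx as a surrogate for potassium, tracked as fluorescence (480 nm ex/540 nm em) every second for 2 min after Stimulus Buffer addition in dye-loaded hERG-U2OS cells.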

Assay [12] concerns the target Cytochrome P450 3A4 (Homo sapiens) (UniProt P08684). The assay can be described thus: Cytochrome P450 Family 3 Subfamily A Member 4 (CYP3A4) small molecule antagonists: luciferase reporter qHTS assay (AID 1671201). Note: nearly all actives have a fitted effect of over 50% in size. Note: potency is the fitted concentration of half-maximal effect. The procedure, abridged: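 Luminescent readout (RLU) proportional to CYP3A4 activity, from luciferin generated off a proluciferin substrate. Enzyme–substrate mix plus compound 10 min at room temp, NADPH regeneration 1 h, detection reagent 20 min.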

In assay [13] the target is Nuclear receptor subfamily 1 group I member 2 (Rattus norvegicus) (UniProt Q9R1A7). Description: Rat pregnane X receptor (rPXR) activation by small molecules, qHTS assay (AID 1346983). Note: potency is the fitted concentration of half-maximal effect; nearly all actives have a fitted effect of over 20% in size. The note with it: rPXR luciferase reporter cells, One-Glo luminescence, 24 h; max activation: hits give high values. In a few lines:
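Luminescent readout (One-Glo luciferase, 30 min room temperature) followed 24 hr compound treatment at 37 C of rPXR cells plated 2,000 per well and preincubated 5hr; qHTS format with compounds delivered in DMSO.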

In assay [14] the target is Nuclear receptor subfamily 1 group I member 2 (Homo sapiens) (UniProt O75469). The assay can be described thus: CYP3A4 induction through human pregnane X receptor (PXR) by small molecules, qHTS assay (AID 1346984). Note: nearly all actives have a fitted effect of over 40% in size. Note: potency is the fitted concentration of half-maximal effect. The procedure, abridged:
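Quantitative HTS in DPX-2 cells, i.e. HepG2 transfected with PXR response element and CYP3A4-promoter luciferase. Compounds in DMSO incubated 24hr at 37C; then P450-Glo CYP3A4 substrate, 3uM final, 3hr; One-Glo luminescence.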

A short description of assay [15]: Caspase-3/7 induction in HepG2 cells by small molecules, qHTS cell viability counter screen (AID 1346981). Note: series mostly up to about 92 µM; nearly all actives have a fitted effect of over 30% in size. In a few lines:
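Cell viability is measured as a cytotoxicity counter screen alongside the Caspase-Glo 3/7 readout in identical wells. Wild-type HepG2 cells are treated with test compounds for 16 hr at 37 C before CellTiter-Fluor addition and a 1-hr incubation.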

Molecules are shown by their SMILES. A number with no mark means an inactive call. Inconclusive results are not listed. Calls of active or inactive are those of the source. Unless noted, calls come from the whole dose curve; as a rule, active = well fitted curve in the direction sought with a large enough effect in the repeat runs; inconclusive = weak or mixed curves; inactive = no such curve, though single readings can be large; an effect the other way counts as inactive or inconclusive.

Sequence of Thyrotropin-releasing hormone receptor (Homo sapiens) (P34981 whole entry, looked up): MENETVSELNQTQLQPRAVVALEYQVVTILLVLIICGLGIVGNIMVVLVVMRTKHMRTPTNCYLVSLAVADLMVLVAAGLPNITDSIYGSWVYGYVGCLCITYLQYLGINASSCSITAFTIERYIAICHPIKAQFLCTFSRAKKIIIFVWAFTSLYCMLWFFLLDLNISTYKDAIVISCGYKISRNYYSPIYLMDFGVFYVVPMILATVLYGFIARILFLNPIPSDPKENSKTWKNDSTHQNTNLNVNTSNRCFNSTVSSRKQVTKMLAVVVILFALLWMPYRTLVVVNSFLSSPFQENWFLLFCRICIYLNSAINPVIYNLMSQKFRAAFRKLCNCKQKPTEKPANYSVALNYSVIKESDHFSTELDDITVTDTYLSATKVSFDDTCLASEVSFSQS
Sequence of Cytochrome P450 2C19 (Homo sapiens) (P33261 whole entry, looked up): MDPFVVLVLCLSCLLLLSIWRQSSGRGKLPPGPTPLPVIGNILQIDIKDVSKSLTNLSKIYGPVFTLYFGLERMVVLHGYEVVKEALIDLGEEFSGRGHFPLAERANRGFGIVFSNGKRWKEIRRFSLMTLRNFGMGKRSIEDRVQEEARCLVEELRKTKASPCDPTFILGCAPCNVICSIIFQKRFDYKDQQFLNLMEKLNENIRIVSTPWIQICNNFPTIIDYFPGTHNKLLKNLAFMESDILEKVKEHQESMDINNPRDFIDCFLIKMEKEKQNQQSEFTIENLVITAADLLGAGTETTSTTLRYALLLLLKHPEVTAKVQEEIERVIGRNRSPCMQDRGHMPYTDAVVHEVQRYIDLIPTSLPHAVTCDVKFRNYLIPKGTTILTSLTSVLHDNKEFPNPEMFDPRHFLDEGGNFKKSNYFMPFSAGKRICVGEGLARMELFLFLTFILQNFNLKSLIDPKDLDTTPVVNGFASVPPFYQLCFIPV
Sequence of Nuclear receptor subfamily 1 group I member 2 (Homo sapiens) (O75469 whole entry, looked up): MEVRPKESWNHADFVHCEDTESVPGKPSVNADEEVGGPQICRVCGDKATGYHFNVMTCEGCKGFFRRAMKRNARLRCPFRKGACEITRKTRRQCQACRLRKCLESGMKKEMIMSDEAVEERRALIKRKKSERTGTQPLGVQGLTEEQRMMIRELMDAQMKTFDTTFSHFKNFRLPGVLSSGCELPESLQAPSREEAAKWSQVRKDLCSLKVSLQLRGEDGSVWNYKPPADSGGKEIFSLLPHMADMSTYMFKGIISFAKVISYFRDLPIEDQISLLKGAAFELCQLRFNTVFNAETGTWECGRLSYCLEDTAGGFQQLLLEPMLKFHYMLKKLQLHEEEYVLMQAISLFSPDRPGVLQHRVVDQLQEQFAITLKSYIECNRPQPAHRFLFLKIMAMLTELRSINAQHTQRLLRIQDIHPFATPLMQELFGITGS
Sequence of Cytochrome P450 1A2 (Homo sapiens) (P05177 whole entry, looked up): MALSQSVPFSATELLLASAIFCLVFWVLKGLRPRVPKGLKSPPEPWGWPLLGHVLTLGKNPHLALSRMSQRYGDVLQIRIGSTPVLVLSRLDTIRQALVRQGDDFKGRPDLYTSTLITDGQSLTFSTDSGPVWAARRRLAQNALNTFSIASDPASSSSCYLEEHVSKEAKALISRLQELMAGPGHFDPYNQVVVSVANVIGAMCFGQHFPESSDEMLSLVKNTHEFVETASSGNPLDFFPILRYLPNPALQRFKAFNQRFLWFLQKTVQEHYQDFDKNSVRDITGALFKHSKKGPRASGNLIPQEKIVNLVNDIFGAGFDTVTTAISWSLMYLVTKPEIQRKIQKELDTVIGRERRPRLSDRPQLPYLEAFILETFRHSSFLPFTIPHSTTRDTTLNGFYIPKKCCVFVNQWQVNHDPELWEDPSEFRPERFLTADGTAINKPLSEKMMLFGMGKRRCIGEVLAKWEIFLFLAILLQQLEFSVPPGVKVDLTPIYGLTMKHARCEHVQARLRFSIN
Sequence of Cytochrome P450 2D6 (Homo sapiens) (P10635 whole entry, looked up): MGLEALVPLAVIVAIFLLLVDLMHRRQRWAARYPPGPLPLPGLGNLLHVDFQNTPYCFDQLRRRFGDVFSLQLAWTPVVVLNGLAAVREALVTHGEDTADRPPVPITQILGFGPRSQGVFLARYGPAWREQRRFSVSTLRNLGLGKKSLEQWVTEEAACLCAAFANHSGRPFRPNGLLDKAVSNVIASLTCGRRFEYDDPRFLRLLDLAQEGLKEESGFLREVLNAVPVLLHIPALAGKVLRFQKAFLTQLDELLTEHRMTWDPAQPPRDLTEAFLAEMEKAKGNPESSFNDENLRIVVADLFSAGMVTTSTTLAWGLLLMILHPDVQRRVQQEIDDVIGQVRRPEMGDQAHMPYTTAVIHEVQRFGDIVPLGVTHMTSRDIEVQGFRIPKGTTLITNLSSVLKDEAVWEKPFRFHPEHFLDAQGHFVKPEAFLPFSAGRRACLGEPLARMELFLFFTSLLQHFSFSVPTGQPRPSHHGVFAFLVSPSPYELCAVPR
Sequence of Voltage-gated inwardly rectifying potassium channel KCNH2 (Homo sapiens) (Q12809 whole entry, looked up): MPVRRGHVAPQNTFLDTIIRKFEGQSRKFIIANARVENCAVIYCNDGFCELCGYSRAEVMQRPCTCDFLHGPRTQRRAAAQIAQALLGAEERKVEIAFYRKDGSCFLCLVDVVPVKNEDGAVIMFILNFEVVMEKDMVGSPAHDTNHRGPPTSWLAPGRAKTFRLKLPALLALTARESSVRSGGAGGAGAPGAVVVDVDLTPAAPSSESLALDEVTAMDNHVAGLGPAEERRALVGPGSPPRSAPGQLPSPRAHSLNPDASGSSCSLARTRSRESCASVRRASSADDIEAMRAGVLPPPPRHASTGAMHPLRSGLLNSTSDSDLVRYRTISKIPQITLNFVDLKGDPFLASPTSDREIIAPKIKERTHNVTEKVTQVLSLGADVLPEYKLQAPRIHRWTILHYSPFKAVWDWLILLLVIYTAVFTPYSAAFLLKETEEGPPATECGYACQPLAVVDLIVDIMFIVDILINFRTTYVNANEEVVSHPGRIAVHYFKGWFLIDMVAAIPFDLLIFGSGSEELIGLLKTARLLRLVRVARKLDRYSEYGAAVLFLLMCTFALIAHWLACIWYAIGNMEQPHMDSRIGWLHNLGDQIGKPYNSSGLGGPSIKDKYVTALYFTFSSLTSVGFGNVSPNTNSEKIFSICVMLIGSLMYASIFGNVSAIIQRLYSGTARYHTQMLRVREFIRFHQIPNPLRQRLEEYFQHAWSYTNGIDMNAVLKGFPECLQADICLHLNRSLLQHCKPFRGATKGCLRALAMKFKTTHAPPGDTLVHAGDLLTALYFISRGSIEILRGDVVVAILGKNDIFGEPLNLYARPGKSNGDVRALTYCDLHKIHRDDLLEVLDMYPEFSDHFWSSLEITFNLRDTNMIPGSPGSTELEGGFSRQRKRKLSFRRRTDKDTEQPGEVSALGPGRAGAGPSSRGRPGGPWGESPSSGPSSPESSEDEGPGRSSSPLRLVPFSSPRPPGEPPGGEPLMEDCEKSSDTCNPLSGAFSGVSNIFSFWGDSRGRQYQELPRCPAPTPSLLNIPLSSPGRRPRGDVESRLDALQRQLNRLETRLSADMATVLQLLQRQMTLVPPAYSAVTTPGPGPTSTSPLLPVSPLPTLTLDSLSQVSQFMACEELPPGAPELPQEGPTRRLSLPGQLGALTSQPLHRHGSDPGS
Sequence of Cytochrome P450 2C9 (Homo sapiens) (P11712 whole entry, looked up): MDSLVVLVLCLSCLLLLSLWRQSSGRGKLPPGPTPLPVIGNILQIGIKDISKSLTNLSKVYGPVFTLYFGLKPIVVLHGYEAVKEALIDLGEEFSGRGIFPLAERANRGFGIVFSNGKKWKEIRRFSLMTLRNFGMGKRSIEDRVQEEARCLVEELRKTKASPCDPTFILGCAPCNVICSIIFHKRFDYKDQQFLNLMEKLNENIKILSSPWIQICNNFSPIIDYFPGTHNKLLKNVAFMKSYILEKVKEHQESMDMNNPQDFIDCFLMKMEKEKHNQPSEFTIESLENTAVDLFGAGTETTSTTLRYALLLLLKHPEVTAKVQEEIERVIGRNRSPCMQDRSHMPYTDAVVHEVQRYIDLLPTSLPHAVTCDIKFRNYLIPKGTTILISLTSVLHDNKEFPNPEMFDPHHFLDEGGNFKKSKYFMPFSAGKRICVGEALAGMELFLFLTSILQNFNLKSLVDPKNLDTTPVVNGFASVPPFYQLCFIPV
Sequence of Cytochrome P450 3A4 (Homo sapiens) (P08684 whole entry, looked up): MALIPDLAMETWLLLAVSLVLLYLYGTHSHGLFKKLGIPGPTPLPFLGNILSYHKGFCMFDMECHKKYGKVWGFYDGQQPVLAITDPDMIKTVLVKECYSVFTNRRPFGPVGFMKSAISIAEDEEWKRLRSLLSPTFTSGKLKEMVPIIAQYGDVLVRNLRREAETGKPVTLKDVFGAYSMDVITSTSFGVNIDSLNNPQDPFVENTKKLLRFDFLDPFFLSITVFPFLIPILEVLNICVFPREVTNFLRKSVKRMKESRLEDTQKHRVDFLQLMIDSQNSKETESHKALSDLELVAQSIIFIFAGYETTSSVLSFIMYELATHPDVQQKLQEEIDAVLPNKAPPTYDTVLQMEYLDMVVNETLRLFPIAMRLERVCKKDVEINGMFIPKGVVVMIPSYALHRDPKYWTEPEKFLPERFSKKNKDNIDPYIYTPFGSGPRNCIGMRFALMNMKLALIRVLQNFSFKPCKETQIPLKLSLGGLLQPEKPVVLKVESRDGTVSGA
Sequence of Nuclear receptor subfamily 1 group I member 2 (Rattus norvegicus) (Q9R1A7 whole entry, looked up): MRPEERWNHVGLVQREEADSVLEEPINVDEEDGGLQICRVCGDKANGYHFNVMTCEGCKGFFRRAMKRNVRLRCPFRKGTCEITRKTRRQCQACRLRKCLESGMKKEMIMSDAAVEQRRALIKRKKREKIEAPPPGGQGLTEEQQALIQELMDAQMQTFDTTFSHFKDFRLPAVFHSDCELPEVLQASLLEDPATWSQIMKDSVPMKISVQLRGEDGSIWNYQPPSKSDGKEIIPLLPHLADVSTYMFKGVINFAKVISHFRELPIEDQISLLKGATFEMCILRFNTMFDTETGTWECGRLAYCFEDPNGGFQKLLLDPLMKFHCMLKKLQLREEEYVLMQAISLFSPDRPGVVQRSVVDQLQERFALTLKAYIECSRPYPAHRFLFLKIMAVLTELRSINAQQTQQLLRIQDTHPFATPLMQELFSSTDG

In the case of `COCC(O)CO` (stereo unspecified), the Potency result in assay [1], in assay [2], in assay [3], in assay [4], in assay [6] and in [7] was “inactive” in each case. The Potency result in [8], in assay [9], in [10], in [11] and in [12] was “inactive” each time. Moreover, the compound was called inactive in assay [5].

`CC[C@H](NC(=O)c1cc(F)ccc1NS(=O)(=O)c1cccc2cccnc12)c1ccccc1`: the Potency entry in assay [1], in [2], in assay [3], in assay [10] and in assay [11] was “inactive” each time. In addition, the Potency in assay [4] is 46 µM (active); in [6] it was 0.46 µM (active); in assay [9] it was 9.49 µM (active); in [12], 1.5 µM (active). Besides, the result in assay [5] was inactive.

For `CC1(C)O[C@@H]2C[C@H]3[C@@H]4CCC5=CC(=O)C=C[C@]5(C)[C@H]4[C@@H](O)C[C@]3(C)[C@]2(C(=O)CO)O1`, the Potency entry in assay [1], in [2], in assay [3], in [4], in assay [8] and in assay [10] was “inactive” throughout. In addition, in assay [11], the Potency result was “inactive”. Also, in [5], the compound was classed as inactive. In addition, the Potency in assay [13] is 8.91 µM (active); in [14] it was 1.58 µM (active); in [7], 38.9 µM (active).

With `CCOC(=N)CC(=O)OCC`, the Potency entry in [1], in [2], in assay [3], in assay [4], in assay [15] and in [6] was “inactive” in each case. In addition, the Potency result in assay [8], in assay [9], in assay [11] and in assay [12] was “inactive” each time. Besides, in assay [5], the result was inactive. The Potency in assay [10] is 39.9 µM (active).

Consider `CCc1nn(CCCN2CCN(c3cccc(Cl)c3)CC2)c(=O)n1CCOc1ccccc1`, for which the Potency entry in [1], in assay [3], in assay [14], in assay [9] and in [10] was “inactive” in each case. Also, the Potency is 23.7 µM (active) in [2]; 29.8 µM (active) in [4]; 3.76 µM (active) in assay [6]; 12.6 µM (active) in [13]; 4.9 µM (active) in assay [7]; 1.51 µM (active) in assay [11]. In addition, the outcome in assay [5] was inactive.

As for `CC1=NN(c2ccc(C(=O)O)cc2)C(=O)C1`, the Potency result in [1], in assay [2], in assay [3], in assay [4], in assay [15] and in assay [6] was “inactive” each time. Moreover, the Potency entry in assay [9], in assay [10], in [11] and in assay [12] was “inactive” each time. For the same compound, in [5], the result was inactive.

On to `Cc1oc(C)c(C(=O)Nc2ccccc2)c1C`, for which the Potency entry in [1], in [2], in assay [3], in [15], in assay [11] and in assay [12] was “inactive” each time. In addition, the Potency in assay [4] is 27.3 µM (active); in assay [7], 56.4 µM (active); in assay [8], 35.6 µM (active); in assay [9], 35.6 µM (active); in assay [10], 15.9 µM (active). The result in assay [5] was inactive.

For the compound `CC(C)c1nnc2ccc(-c3ocnc3-c3cc(F)ccc3F)cn12`, the Potency result in assay [1], in assay [2], in [3], in assay [4], in assay [15] and in assay [11] was “inactive” each time. In addition, the outcome in assay [5] was inactive. Besides, the Potency in [6] was 48.6 µM (active); in [8] it was 56.4 µM (active); in assay [9] it was 5.64 µM (active); in assay [10], 35.6 µM (active).

Consider `CCCCCCOC(=O)C(C)C`, for which the Potency entry in assay [1], in assay [2], in assay [3], in assay [4], in assay [15] and in assay [6] was “inactive” each time. Moreover, the Potency result in assay [9], in assay [11] and in assay [12] was “inactive” each time. Also, the compound was classed as inactive in [5].

(Values after PubChem BioAssay (Tox21).)
